From PubChem BioAssay AID2685 (National Center for Advancing Translational Sciences (NCATS), 2010)
Hit rate of the full screen: of about 320,000 compounds, about 2,100 (0.66%) were called active. Another 53% or so got no clear call; they are omitted. Calls follow the shape of the dose curve; as a rule, active = well fitted inhibition curve with a large enough effect in the signal ratio, with a control signal flat (not every such curve was filed as active); inconclusive = small, poorly fitted or top-dose-only effect, or effect the other way, or a change in a side signal; inactive = flat fitted curve, though single readings scatter; the % refers to the signal ratio. The entries come from a sample that favours actives as a whole.

Experiment: qHTS Assay for Lipid Storage Modulators in Drosophila S3 Cells;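 as to cell number change: cells counted by Cell Tracker Red CMTPX staining in the red channel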; as to lipid storage change, negative = inhibition: % is scaled to controls: 0 for no effect and ±100 for the full control effect
Conditions: BODIPY lipid droplet fluorescence, 18-24 h, cells fed with added oleic acid; cell number change: measured here: cell count max response; series mostly up to 46.1 µM; lipid storage change, negative = inhibition: at the top concentration
Method in brief: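 Drosophila S3 cells got compounds at several concentrations plus oleic acid (400 uM solution). Laser-scanning cytometry with 488 nm excitation read lipid droplets at 500-530 nm and cells at 575-640 nm. Percent activity was relative to 20 uM Triacsin C.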
Potency is read from the fitted curve at half-maximal effect.

| SMILES | lipid storage change, negative = inhibition | cell number change [%] | outcome | Potency |
| --- | --- | --- | --- | --- |
| CCCCOC(=O)C1C2C=CC3(CN(CCc4ccccc4)C(=O)C13)O2 (centres undefined) | 9.44% (inactive) | -8.47 |  |  |
| CCNC(=S)N1CCc2cc(OC)c(OC)cc2C1COc1ccc(OC)cc1 (centres undefined) | 6.83% (inactive) | -7.02 |  |  |
| O=C(Nc1cccc(NC(=O)c2ccco2)c1)c1ccc([N+](=O)[O-])cc1 |  | 3.56 | inactive |  |
| CCCN(CC(=O)Nc1ccccc1OC)C(=O)Cc1ccccc1F |  | 20.6 | inactive |  |
| CCc1ccc(NC(=O)CSc2nc(-c3ccc(C)cc3)nc3c2Cc2c(CO)cnc(C)c2O3)cc1 | -8.05% (inactive) | -9.8 |  |  |
| S=C1NCN(C2CCCCC2)CN1Cc1ccccc1 | 5.67% (inactive) | 2.76 |  |  |
| Cc1onc(-c2ccccc2)c1-c1ccnn1C(=O)NC(C)C | -0.97% (inactive) | 15.2 |  |  |
| CCOC(=O)N1CCN(C(=O)c2ccc(CNS(=O)(=O)c3ccc(OC)cc3)cc2)CC1 | 3.37% (inactive) |  |  |  |
| Cc1ccc(-c2nnnn2C2C/C(=N\NC(N)=S)C3OCC2O3)cc1 (centres undefined) | -15.2% (inactive) | -15.7 |  |  |
| COc1ccc(CCNC(=O)c2cc3c(=O)n4ccccc4nc3n(CCCN3CCOCC3)c2=N)cc1OC |  | 3.54 | inactive |  |
| O=C1Nc2ccccc2C1(O)Cc1ccncc1 (centres undefined) |  | 1.32 |  | 13 µM (active) |
| COc1cc(C(=O)Oc2ccc(C(=S)N3CCOCC3)cc2)cc(OC)c1OC | -15.9% (inactive) | -0.493 |  |  |
| O=C(NC1CCCC1)C(c1ccc(F)cc1)N(C(=O)c1csnn1)C1CC1 (centres undefined) | -8.24% (inactive) | -11.5 |  |  |
| CCc1cc(=O)oc2c(C)c(OC(C)C(=O)N3CC[C@@]4(O)CCCC[C@H]4C3)ccc12 (some centres undefined) | 3.29% (inactive) | 14.6 |  |  |
| O=C(O)CSc1ncnc2nc[nH]c12 |  | 2.03 |  | 20.6 µM (active) |
| CC(=O)c1ccc(NC(=O)CSc2ccc3nnc(-c4cccnc4)n3n2)cc1 | 3.23% (inactive) | 1.01 |  |  |
| CN(C)S(=O)(=O)c1ccc2c(c1)/C(=C/c1cc3c([nH]1)CCCC3)C(=O)N2 |  | 2.43 |  | 5.17 µM (active) |
| CC(C)c1nnc(NC(=O)c2ccc3ccccc3c2)s1 | -9.44% (inactive) | -0.433 |  |  |
| CCOCCCNC(=O)c1cc2c(=O)n3cccc(C)c3nc2s1 |  | 22 | inactive |  |
| CC(C(=O)Nc1ccc(F)c(F)c1F)N(C)Cc1cccs1 (centres undefined) | -15.3% (inactive) | 25.5 |  |  |
| COc1ccccc1NC(=O)COC(=O)/C=C/c1ccc2c(c1)OCO2 | 3.62% (inactive) | 18 |  |  |
| Cc1ccccc1NC(=O)/C=C/c1ccc([N+](=O)[O-])s1 |  | -29.7 |  | 9.2 µM (active) |

| SMILES | lipid storage change, negative = inhibition | cell number change [%] | outcome | Potency |
| --- | --- | --- | --- | --- |
| O=C(COC(=O)c1cc2ccccc2o1)c1ccccc1 |  | -6.43 | inactive |  |
| CC1(C)CC(=O)C=C(NCCc2ccccc2)C1 | 22.1% (inactive) | 5.18 |  |  |
| CC1CC(C)CN(CCCNC(=O)C2CCCN(c3nnc(N4CCCC4=O)s3)C2)C1 (centres undefined) | -2.92% (inactive) | 2.76 |  |  |
| COc1cccc(NC(=O)CN(C)C(=O)CSc2ccc3c(c2)OCCO3)c1 | 18% (inactive) | 2.81 |  |  |
| CCOc1ccccc1C(=O)Nc1ccc2nc3n(c(=O)c2c1)CCCCC3 |  | -27.2 |  | 1.64 µM (active) |
| Cc1nnc(SCC(=O)N(C)c2c(N)n(Cc3ccccc3)c(=O)[nH]c2=O)n1Cc1ccccc1 | -5.33% (inactive) | 4.04 |  |  |
| CCCNC(=O)CC(NS(=O)(=O)c1ccc(Cl)cc1)c1ccco1 (centres undefined) | 19.4% (inactive) | 17.5 |  |  |
| COc1ccc(NC2CCCN(C(=O)COc3ccc(C)cc3)C2)cc1 (centres undefined) |  | -19.8 |  | 2.06 µM (active) |
| COCCNCC1C(Oc2ccc(Cl)cc2)C(=O)N1c1ccccc1C (centres undefined) | 6.12% (inactive) | 19.6 |  |  |
| COc1ccc(NS(=O)(=O)c2ccc3oc(=S)[nH]c3c2)cc1 | -21.1% (inactive) | 5.85 |  |  |
| Cc1cc(-c2nnc(CCC(=O)N(C)CCc3ccccc3)o2)no1 | -5.76% (inactive) | 4.46 |  |  |
| COCCCn1c(=NC(C)=O)c(C#N)cc2c(=O)n3cccc(C)c3nc21 | 10.7% (inactive) | 0.683 |  |  |
| CS(=O)(=O)c1ccc(C(=O)NC2CCCCC2)cc1 | 19.9% (inactive) | 6.12 |  |  |
| O=C(COC(=O)c1ccccn1)Nc1c(Cl)cccc1Cl |  | -5.33 |  | 16.4 µM (active) |
| Cc1csc(NC(=O)c2ccccc2)n1 | 17.8% (inactive) | 23.7 |  |  |
| Cc1cc(NC(=O)CSc2nnc(-c3ccco3)n2C)no1 | 5.6% (inactive) | 17.5 |  |  |
| COc1ccc(/C=C/C(=O)N2CCNC(=O)C2)c(OC)c1 | -28.8% (inactive) |  |  |  |
| N#Cc1cccc(S(=O)(=O)Nc2c(NC3CCCCC3)c3ccccc3oc2=O)c1 |  | -28.3 | inactive |  |
| CC(C)OCCCNC(=O)C(NC(=O)c1ccc(Cl)cc1)C(C)C (centres undefined) | -2.96% (inactive) | 4.94 |  |  |
| CCc1ccc(-n2c(C)cc(/C=N/NC(=O)OC)c2C)cc1 |  | -6.79 | inactive |  |
| Cc1ccccc1C(=O)Nc1ccnn1C1CCN(Cc2c(C)n(C)c3ccccc23)CC1 | -18.4% (inactive) | 1.16 |  |  |
